Data from PubChem BioAssay (EPA / NIEHS).
Activity calls are given as the source filed them. The calls were made as follows: active = hit-call score of the fitted dose curve at least 0.9, where 1 is the maximum; inactive = score below 0.9.

Assays:
[1] = APR_HepG2_NuclearSize_72hr: Apredica 72-hour HepG2 Assay for Nuclear Size (AID 2282925); conditions: high-content imaging, actives raise or lower the signal
Procedure, shortened: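 HepG2 cells dosed 72 h at 0.39–200 uM (10 concentrations, duplicate) in 0.5% v/v DMSO final. Fixed, Hoechst 33342-stained nuclei imaged; nuclear diameter measured by automated image analysis. Bidirectional fit versus DMSO.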

[2] = ATG_CRE_CIS: Attagene CIS-FACTORIAL HepG2 Assay for human cAMP Responsive Element (CRE) binding protein 3 (AID 2282926); conditions: HepG2 CRE cis-reporter, Attagene multiplexed mRNA; actives raise or lower the signal
Procedure, shortened: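 Transfected HepG2 were treated for 24 hours, then RNA was extracted and reporter cDNA amplified with sequence-specific primers. Labelled fragments were separated by capillary electrophoresis, and the CRE signal was fitted bidirectionally with DMSO as baseline.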

[3] = biological target: CCAAT/enhancer-binding protein beta (Homo sapiens) (UniProt P17676); experiment: ATG_C_EBP_CIS: Attagene CIS-FACTORIAL HepG2 Assay for human CCAAT/Enhancer Binding Protein (C/EBP) beta (AID 2282927); conditions: HepG2 Attagene cis-factorial transcription factor reporter; actives raise or lower the signal
Procedure, shortened: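 Transiently transfected HepG2 (MRTU library, endogenous TF-driven promoters); 24 h dosing; total RNA → oligo(dT) RT → PCR → 6-FAM primer extension → HpaI digest → CE; fit bidirectionally vs DMSO.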

[4] = ATG_CMV_CIS: Attagene CIS-FACTORIAL HepG2 Assay for human CMV (Internal Marker) (AID 2282928); conditions: HepG2 CMV promoter reporter, transcription factor profiling; actives raise or lower the signal;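 also: endpoint acts as a background internal control marker rather than a target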
Procedure, shortened: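 Endogenous transcription factor activity read in HepG2 via transfected cis-promoter reporter units. After 24 h dosing, reporter mRNA measured by RT-PCR/capillary electrophoresis; gain or loss of signal fit relative to DMSO.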

[5] = ATG_DR4_LXR_CIS: Attagene CIS-FACTORIAL HepG2 Assay for human Liver X Receptor (LXR), DR4 submotif (AID 2282929); conditions: HepG2 Attagene DR4 cis-reporter, mRNA transcription; actives raise or lower the signal
Procedure, shortened: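 Cells were transfected with multiple reporter transcription units, exposed to chemicals for 24 hours, then lysed for RNA. Reporter mRNA induction was measured by RT-PCR with capillary electrophoresis detection and fitted in both directions relative to DMSO.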

[6] = biological target: Aryl hydrocarbon receptor (Homo sapiens) (UniProt P35869); experiment: ATG_Ahr_CIS: Attagene CIS-FACTORIAL HepG2 Assay for human Aryl Hydrocarbon Receptor (Ahr) (AID 2282930); conditions: HepG2 AhR cis-factorial reporter transcription; actives raise or lower the signal
Procedure, shortened: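 Read-out: reporter mRNA quantified by RT-PCR with fluorescent primer extension and capillary electrophoresis. Human HepG2 liver cells carried transfected cis-promoter reporter units and were exposed to chemical for 24 h; gain or loss fitted relative to DMSO.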

[7] = ATG_AP_1_CIS: Attagene CIS-FACTORIAL HepG2 Assay for human Activator Protein 1 (AP-1) (AID 2282931); conditions: HepG2 Attagene cis-factorial AP-1 reporter mRNA; actives raise or lower the signal
Procedure, shortened: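 Endogenous transcription-factor activity in human HepG2 liver cells is read through a cis-promoter reporter transcript, sampled 24 h after dosing. Detection uses RT-PCR with capillary electrophoresis; values come from bidirectional fitting relative to DMSO.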

[8] = ATG_AP_2_CIS: Attagene CIS-FACTORIAL HepG2 Assay for human Activator Protein 2 (AP-2) (AID 2282932); conditions: HepG2 AP-2 cis-reporter, Attagene transcription factor profiling; actives raise or lower the signal
Procedure, shortened: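 Multiplexed mRNA reporter assay in HepG2: cis-regulated units report endogenous factor activity after 24 h treatment. Fluorescence from capillary electrophoresis of RT-PCR products gives the signal, with DMSO as baseline.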

[9] = ATG_BRE_CIS: Attagene CIS-FACTORIAL HepG2 Assay for human Bone Morphogenetic Protein (BMP) Response Element (BRE) (AID 2282933); conditions: HepG2 BMP response element reporter, Attagene transcription factor profiling; actives raise or lower the signal
Procedure, shortened: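 Fluorescence-labelled reporter cDNA fragments, separated by capillary electrophoresis, gave the signal for this component of a 52-readout multiplex. HepG2 cells were transfected, exposed to chemicals for 24 h, and compared with DMSO using bidirectional fitting.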

[10] = biological target: Retinoic acid receptor alpha (Homo sapiens) (UniProt P10276); experiment: ATG_DR5_RAR_CIS: Attagene CIS-FACTORIAL HepG2 Assay for human Retinoic Acid Receptor Alpha (RARE), DR5 submotif (AID 2282934); conditions: HepG2 Attagene cis-factorial RARE DR5 reporter, mRNA; actives raise or lower the signal;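 as to AC50: reporter responds to endogenous RAR alpha beta and gamma in HepG2 not RARA alone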
Procedure, shortened: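 Read-out: DR5-driven reporter transcript measured by RT-PCR, 6-FAM primer extension, HpaI digest and capillary electrophoresis. Human HepG2 liver cells carry transiently transfected cis-element reporter constructs; dosing lasts 24 h. Gain or loss of signal fitted against DMSO baseline.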

[11] = biological target: Transcription factor E2F1 (Homo sapiens) (UniProt Q01094); experiment: ATG_E2F_CIS: Attagene CIS-FACTORIAL HepG2 Assay for human E2F Transcription Factor 1 (AID 2282935); conditions: HepG2 Attagene cis-reporter, E2F reporter RNA transcripts; actives raise or lower the signal
Procedure, shortened: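 Measures reporter transcript levels via RT-PCR with capillary electrophoresis detection in HepG2 cells harboring cis-regulated reporter units; 24 h post-dose; bidirectional curve fitting with DMSO as baseline.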

[12] = ATG_E_Box_CIS: Attagene CIS-FACTORIAL HepG2 Assay for human Enhancer Box (E-box) (AID 2282936); conditions: HepG2 E-box cis-reporter transcription, actives raise or lower the signal
Procedure, shortened: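 First, HepG2 cells receive multiple cis-regulated reporter constructs by transient transfection. Next, chemicals are applied for 24 h. Finally, reporter mRNA is quantified via RT-PCR and capillary electrophoresis, with DMSO as baseline.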

[13] = ATG_M_61_CIS: Attagene CIS-FACTORIAL HepG2 Assay for M61 Transcription Factor (Internal Marker) (AID 2282937); conditions: HepG2 Attagene CIS-FACTORIAL M61 internal marker reporter; actives raise or lower the signal
Procedure, shortened: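 Cells were transfected with reporter units under cis-regulatory promoters, treated with chemicals for 24 h, then lysed for RNA. Reporter transcripts were quantified by RT-PCR and capillary electrophoresis, and activity was fitted bidirectionally against DMSO.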

[14] = ATG_EGR_CIS: Attagene CIS-FACTORIAL HepG2 Assay for human Early Growth Response 1 (EGR1) (AID 2282938); conditions: HepG2 Attagene CIS-FACTORIAL EGR reporter mRNA; actives raise or lower the signal
Procedure, shortened: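 Endogenous TF activity in HepG2 liver cells was gauged through cis-promoter reporter constructs transiently transfected. After 24 h dosing, reporter mRNA was quantified by RT-PCR and capillary electrophoresis, and curves fitted in both directions versus DMSO.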

[15] = ATG_M_19_CIS: Attagene CIS-FACTORIAL HepG2 Assay for M19 Transcription Factor (Internal Marker) (AID 2282939); conditions: HepG2 Attagene CIS-FACTORIAL M19 internal marker reporter; actives raise or lower the signal
Procedure, shortened: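 HepG2, MRTU transient transfection, 24 h dosing. Total RNA → RT-PCR → 6-FAM primer extension → HpaI digest → CE fluorescence. Bidirectional curve fit, DMSO negative control.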

[16] = ATG_ERE_CIS: Attagene CIS-FACTORIAL HepG2 Assay for Estrogen Response Element (ERE) (AID 2282940); conditions: HepG2 ERE cis-reporter, Attagene RNA transcript; actives raise or lower the signal
Procedure, shortened: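 After a 24 h chemical treatment, RNA from reporter-transfected HepG2 cells is reverse-transcribed, PCR-amplified and fluorescently labelled. Fragments separated by capillary electrophoresis give reporter signal; DMSO serves as negative control.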

[17] = ATG_Ets_CIS: Attagene CIS-FACTORIAL HepG2 Assay for human Erythroblast Transformation Specific (ETS) (AID 2282941); conditions: HepG2 ETS cis-reporter transcription, actives raise or lower the signal
Procedure, shortened: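 Steps: transfect HepG2 with multiple reporter units; treat compound 24 h; isolate RNA, DNase-treat, reverse-transcribe; PCR-amplify, label with 6-FAM, digest with HpaI; separate by capillary electrophoresis. Activity fitted both directions versus DMSO.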

[18] = biological target: Hepatocyte nuclear factor 3-beta (Homo sapiens) (UniProt Q9Y261); experiment: ATG_FoxA2_CIS: Attagene CIS-FACTORIAL HepG2 Assay for human Forkhead box A2 (FOXA2) (AID 2282942); conditions: HepG2 cis-reporter transcription factor activity, 24 h; actives raise or lower the signal
Procedure, shortened: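 Endogenous transcription factor activity was read in HepG2 cells carrying transiently transfected cis-promoter reporter units. After 24 h dosing, reporter mRNA was quantified by RT-PCR and capillary electrophoresis, and values fitted bidirectionally versus DMSO.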

[19] = ATG_FoxO_CIS: Attagene CIS-FACTORIAL HepG2 Assay for human Forkhead box O (FoxO) (AID 2282943); conditions: HepG2 Attagene cis-reporter, FoxO element, mRNA; actives raise or lower the signal
Procedure, shortened: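 Read-out: fluorescence of 6-FAM-labelled reporter cDNA fragments resolved by capillary electrophoresis. Transiently transfected HepG2 cells were dosed for 24 h; activity fitted in both directions relative to DMSO controls.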

[20] = ATG_GATA_CIS: Attagene CIS-FACTORIAL HepG2 Assay for human GATA Binding Protein (AID 2282944); conditions: HepG2 GATA cis-element reporter, Attagene multiplex mRNA; actives raise or lower the signal
Procedure, shortened: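 Cells: HepG2, transiently transfected with cis-regulated reporter transcription units. Exposure: 24 h. Detection: RT-PCR plus capillary electrophoresis of FAM-labeled fragments. Analysis: bidirectional, DMSO as baseline.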

Measured: AC50

Chain of CCAAT/enhancer-binding protein beta (Homo sapiens) (P17676 whole entry, looked up): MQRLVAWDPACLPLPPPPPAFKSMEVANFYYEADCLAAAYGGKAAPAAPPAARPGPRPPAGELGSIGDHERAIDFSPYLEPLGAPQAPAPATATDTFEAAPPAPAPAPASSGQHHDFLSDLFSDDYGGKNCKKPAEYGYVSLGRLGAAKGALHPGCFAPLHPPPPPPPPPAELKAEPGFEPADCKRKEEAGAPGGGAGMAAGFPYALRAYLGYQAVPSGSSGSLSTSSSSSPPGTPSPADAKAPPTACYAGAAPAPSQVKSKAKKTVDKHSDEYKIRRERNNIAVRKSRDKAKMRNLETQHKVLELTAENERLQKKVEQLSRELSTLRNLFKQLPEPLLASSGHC
Chain of Hepatocyte nuclear factor 3-beta (Homo sapiens) (Q9Y261 whole entry, looked up): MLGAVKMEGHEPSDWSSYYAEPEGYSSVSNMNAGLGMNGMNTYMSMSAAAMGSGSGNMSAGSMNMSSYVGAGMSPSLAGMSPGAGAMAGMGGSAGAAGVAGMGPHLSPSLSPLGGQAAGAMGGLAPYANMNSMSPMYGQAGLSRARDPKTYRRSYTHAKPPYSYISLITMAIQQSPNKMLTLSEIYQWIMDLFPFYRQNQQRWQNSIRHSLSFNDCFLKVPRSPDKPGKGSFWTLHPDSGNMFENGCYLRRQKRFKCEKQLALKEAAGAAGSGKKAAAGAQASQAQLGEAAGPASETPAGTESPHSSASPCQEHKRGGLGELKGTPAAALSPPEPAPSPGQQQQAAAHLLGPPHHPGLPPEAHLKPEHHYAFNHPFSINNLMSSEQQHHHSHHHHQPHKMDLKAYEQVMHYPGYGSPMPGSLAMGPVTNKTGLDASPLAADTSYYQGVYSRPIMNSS
Chain of Transcription factor E2F1 (Homo sapiens) (Q01094 whole entry, looked up): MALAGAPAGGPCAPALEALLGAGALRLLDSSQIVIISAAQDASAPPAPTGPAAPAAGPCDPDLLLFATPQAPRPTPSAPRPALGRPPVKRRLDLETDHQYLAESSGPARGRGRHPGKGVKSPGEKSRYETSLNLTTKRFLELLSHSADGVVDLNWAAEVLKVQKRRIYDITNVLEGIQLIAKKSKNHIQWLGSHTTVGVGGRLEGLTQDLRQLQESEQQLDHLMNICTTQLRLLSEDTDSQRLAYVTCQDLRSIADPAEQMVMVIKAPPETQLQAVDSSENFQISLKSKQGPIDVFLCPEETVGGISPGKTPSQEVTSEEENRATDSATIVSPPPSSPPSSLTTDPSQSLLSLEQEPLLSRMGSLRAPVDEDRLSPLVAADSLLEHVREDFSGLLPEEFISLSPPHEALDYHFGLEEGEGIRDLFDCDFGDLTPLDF
Chain of Retinoic acid receptor alpha (Homo sapiens) (P10276 whole entry, looked up): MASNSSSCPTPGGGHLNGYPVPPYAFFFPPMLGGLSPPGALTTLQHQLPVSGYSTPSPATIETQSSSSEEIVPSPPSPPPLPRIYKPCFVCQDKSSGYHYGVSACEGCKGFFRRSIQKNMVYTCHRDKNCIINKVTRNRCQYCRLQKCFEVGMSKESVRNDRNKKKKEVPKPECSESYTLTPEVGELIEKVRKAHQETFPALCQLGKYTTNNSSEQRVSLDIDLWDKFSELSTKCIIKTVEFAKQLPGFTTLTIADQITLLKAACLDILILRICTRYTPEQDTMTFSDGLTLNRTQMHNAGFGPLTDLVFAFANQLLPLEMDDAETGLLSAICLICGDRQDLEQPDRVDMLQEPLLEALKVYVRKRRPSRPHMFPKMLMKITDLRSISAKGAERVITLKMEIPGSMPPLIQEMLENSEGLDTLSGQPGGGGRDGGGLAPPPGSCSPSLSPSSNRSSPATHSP
Chain of Aryl hydrocarbon receptor (Homo sapiens) (P35869 whole entry, looked up): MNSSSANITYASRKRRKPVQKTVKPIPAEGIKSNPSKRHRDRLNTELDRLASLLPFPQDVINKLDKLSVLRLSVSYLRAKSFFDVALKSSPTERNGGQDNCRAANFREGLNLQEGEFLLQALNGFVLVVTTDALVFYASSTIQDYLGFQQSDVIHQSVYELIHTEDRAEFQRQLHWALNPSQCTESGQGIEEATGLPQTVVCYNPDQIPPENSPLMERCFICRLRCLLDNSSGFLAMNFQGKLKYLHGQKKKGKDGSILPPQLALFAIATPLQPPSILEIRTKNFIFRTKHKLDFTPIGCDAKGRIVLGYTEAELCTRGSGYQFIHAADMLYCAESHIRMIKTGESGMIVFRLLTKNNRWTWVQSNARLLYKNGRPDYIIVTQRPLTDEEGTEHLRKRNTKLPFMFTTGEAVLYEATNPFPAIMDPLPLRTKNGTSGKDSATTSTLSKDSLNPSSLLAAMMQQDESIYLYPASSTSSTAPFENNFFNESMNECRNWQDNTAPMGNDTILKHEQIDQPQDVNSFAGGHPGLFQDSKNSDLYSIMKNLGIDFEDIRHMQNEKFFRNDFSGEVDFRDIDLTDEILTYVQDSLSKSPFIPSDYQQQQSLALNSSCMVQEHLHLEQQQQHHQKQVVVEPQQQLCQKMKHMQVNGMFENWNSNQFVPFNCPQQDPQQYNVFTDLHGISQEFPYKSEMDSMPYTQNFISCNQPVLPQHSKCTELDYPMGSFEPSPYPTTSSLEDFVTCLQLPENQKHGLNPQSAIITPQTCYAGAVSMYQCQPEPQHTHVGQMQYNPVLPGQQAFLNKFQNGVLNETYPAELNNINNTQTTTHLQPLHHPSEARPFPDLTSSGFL

CC(C)N1C(=O)c2ccccc2NS1(=O)=O
active: [5] 62 µM
inactive: all other assays above

COc1cc(Cl)c(OC)cc1Cl
inactive: all assays above

O=C(Nc1ccccc1-c1ccc(Cl)cc1)c1cccnc1Cl
active: [3] 10.3 µM
not listed: [11] | [17]
inactive: all other assays above

CCCCC(C#N)(Cn1cncn1)c1ccc(Cl)cc1 (stereo not drawn)
not listed: [12] | [17]
inactive: all other assays above

CC1(C)CCC(=Cc2ccc(Cl)cc2)C1(O)Cn1cncn1 (stereo not drawn)
active: [10] 18.8 µM
inactive: all other assays above

CCNC(=O)NC(=O)C(C#N)=NOC
active: [16] 50 µM
not listed: [12]
inactive: all other assays above

CCOC(=O)C(C)OC(=O)c1cc(Oc2ccc(C(F)(F)F)cc2Cl)ccc1[N+](=O)[O-] (stereo not drawn)
active: [6] 14.7 µM | [9] 17.8 µM | [16] 34.1 µM
not listed: [12] | [17]
inactive: all other assays above
